# Measurements taken from ChEMBL document CHEMBL1961873, “Compounds: GSK PKIS; Assays: Nanosyn kinase panel” (2012).
# Columns and labels:
# [1] = biological target: Sphingosine kinase 1 (Homo sapiens) (UniProt Q9NYA1); conditions: at 1 µM;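 also: mean SPHK1 inhibition value reported from the GSK PKIS kinase panel screen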
# [2] = biological target: T1, Sphingosine kinase 2 (Homo sapiens) (UniProt Q9NRA0); conditions: at 0.1 µM
# T1 sequence (whole entry): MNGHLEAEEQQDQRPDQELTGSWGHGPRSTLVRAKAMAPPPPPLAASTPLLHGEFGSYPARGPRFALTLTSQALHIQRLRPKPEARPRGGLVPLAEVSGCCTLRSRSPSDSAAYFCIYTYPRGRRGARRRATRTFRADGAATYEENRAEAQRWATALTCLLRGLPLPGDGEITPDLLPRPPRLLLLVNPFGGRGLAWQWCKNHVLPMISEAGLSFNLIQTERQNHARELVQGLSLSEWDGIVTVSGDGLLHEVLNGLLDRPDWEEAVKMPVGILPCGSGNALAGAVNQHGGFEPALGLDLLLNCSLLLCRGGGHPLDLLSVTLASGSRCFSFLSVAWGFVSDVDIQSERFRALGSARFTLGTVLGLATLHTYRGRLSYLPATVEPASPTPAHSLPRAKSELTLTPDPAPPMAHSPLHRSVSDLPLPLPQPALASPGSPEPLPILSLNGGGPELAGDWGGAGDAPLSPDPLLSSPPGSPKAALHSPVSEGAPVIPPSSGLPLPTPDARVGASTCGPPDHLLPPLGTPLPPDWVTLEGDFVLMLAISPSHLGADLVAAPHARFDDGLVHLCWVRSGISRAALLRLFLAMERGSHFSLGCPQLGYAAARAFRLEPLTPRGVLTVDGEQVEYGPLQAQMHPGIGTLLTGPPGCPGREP
# [3] = biological target: T1, Sphingosine kinase 2 (Homo sapiens); conditions: at 1 µM
# [4] = biological target: Casein kinase II subunit alpha (Homo sapiens) (UniProt P68400); conditions: at 0.1 µM
# Casein kinase II subunit alpha (Homo sapiens), sequence (P68400 whole entry, looked up): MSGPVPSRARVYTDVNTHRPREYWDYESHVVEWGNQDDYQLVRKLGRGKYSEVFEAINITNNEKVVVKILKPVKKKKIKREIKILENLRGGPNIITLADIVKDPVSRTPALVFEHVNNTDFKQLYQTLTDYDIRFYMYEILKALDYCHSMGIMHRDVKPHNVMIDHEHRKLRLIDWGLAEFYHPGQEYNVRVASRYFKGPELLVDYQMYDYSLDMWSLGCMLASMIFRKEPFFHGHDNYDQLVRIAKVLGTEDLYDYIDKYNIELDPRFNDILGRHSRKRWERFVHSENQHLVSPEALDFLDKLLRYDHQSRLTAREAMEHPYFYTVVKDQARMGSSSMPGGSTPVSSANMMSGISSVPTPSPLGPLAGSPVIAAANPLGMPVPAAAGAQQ
# [5] = biological target: Casein kinase II subunit alpha (Homo sapiens) (UniProt P68400); conditions: at 1 µM
# [6] = biological target: T2, Inhibitor of nuclear factor kappa-B kinase subunit alpha (Homo sapiens) (UniProt O15111); conditions: at 0.1 µM
# T2 sequence (whole entry): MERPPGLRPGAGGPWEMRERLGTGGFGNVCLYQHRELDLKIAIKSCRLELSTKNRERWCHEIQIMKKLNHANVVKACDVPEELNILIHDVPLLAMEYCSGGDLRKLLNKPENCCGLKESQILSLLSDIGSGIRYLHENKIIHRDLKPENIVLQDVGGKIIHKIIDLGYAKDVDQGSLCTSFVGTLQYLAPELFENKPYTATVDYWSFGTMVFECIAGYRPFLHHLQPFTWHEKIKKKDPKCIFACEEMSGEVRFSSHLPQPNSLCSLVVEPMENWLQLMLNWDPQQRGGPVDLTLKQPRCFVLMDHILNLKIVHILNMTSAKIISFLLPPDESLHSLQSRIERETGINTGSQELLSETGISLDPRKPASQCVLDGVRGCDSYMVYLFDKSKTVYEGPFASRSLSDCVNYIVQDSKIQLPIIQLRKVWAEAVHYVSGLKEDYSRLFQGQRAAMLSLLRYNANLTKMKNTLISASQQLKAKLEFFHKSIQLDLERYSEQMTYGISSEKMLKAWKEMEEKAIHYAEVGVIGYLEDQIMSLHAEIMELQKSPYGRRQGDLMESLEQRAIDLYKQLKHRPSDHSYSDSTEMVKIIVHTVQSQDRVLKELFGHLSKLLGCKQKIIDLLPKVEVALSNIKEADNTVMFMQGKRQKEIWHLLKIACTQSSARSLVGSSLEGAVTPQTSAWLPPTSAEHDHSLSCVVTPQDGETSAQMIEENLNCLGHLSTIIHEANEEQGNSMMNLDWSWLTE
# [7] = biological target: T2, Inhibitor of nuclear factor kappa-B kinase subunit alpha (Homo sapiens); conditions: at 1 µM
# [8] = biological target: T3, Inhibitor of nuclear factor kappa-B kinase subunit beta (Homo sapiens) (UniProt O14920); conditions: at 0.1 µM
# T3 sequence (whole entry): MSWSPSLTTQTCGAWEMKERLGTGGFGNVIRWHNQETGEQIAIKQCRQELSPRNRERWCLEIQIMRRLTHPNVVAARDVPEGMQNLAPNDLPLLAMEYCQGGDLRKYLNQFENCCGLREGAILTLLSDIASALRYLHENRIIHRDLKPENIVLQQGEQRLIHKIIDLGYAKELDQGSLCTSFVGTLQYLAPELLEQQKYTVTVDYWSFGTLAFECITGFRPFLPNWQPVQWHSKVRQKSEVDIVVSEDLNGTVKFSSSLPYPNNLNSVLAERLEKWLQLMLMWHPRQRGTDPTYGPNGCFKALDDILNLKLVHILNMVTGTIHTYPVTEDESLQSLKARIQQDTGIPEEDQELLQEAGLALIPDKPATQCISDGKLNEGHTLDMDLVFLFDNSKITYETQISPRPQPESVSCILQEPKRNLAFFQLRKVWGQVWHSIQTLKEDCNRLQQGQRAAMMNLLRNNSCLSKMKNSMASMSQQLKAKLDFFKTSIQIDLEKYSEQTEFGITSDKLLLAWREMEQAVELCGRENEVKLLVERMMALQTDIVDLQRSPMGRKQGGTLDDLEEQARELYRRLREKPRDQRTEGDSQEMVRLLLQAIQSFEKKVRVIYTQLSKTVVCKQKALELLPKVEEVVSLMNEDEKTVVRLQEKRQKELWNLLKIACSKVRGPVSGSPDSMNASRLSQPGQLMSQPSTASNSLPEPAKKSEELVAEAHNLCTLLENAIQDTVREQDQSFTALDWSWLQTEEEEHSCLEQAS
# [9] = biological target: T3, Inhibitor of nuclear factor kappa-B kinase subunit beta (Homo sapiens); conditions: at 1 µM
# [10] = biological target: T4, Inhibitor of nuclear factor kappa-B kinase subunit epsilon (Homo sapiens) (UniProt Q14164); conditions: at 0.1 µM
# T4 sequence (whole entry): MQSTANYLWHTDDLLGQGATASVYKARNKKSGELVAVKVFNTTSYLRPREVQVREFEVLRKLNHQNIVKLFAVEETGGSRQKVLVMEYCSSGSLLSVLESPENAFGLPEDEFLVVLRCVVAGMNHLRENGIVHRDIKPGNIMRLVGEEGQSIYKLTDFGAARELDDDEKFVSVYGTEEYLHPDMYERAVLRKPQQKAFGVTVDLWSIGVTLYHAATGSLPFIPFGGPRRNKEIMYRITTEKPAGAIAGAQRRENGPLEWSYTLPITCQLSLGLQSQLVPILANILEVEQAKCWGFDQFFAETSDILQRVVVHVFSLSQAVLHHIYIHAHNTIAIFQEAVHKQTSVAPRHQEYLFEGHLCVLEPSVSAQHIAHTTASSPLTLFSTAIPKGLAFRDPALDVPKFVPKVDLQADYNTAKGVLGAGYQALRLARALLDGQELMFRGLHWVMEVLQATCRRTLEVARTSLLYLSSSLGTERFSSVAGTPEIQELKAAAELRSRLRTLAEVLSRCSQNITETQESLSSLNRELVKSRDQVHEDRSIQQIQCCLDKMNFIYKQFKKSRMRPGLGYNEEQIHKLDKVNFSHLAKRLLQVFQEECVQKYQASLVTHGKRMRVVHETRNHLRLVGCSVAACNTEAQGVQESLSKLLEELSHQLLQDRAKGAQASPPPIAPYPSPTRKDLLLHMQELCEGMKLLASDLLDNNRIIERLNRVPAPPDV
# [11] = biological target: T4, Inhibitor of nuclear factor kappa-B kinase subunit epsilon (Homo sapiens); conditions: at 1 µM
# [12] = biological target: T5, Serine/threonine-protein kinase Nek1 (Homo sapiens) (UniProt Q96PY6); conditions: at 0.1 µM
# T5 sequence (whole entry): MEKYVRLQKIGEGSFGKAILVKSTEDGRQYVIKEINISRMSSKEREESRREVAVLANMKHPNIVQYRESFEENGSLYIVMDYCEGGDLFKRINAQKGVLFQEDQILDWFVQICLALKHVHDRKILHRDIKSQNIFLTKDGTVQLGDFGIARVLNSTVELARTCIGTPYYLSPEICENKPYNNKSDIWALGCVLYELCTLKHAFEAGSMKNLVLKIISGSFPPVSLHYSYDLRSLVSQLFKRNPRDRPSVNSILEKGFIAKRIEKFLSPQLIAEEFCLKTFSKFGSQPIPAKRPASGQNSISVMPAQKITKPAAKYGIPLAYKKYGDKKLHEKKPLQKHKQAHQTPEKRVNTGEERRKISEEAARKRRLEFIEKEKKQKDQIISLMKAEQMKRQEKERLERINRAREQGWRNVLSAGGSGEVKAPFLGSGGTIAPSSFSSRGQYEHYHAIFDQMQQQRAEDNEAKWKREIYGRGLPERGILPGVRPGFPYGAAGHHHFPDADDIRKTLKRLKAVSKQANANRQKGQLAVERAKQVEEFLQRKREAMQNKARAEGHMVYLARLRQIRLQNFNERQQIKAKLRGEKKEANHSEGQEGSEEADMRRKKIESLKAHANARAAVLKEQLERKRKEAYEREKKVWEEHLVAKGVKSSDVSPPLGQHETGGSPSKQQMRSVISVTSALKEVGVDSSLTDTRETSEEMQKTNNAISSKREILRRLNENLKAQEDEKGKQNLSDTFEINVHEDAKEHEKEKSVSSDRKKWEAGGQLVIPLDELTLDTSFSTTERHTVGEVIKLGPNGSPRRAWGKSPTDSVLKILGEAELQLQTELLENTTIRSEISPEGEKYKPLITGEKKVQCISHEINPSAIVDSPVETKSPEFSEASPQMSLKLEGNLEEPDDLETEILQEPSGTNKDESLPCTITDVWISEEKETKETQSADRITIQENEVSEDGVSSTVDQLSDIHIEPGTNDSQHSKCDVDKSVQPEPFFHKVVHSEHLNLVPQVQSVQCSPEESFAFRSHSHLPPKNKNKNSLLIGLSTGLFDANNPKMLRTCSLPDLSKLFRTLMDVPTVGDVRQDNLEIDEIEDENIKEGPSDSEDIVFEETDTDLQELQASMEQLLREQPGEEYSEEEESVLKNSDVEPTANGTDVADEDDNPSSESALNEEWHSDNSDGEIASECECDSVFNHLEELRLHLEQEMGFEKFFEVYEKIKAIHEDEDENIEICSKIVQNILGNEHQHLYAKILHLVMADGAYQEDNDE
# [13] = biological target: T5, Serine/threonine-protein kinase Nek1 (Homo sapiens); conditions: at 1 µM
# [14] = biological target: T6, Serine/threonine-protein kinase Nek2 (Homo sapiens) (UniProt P51955); conditions: at 0.1 µM
# T6 sequence (whole entry): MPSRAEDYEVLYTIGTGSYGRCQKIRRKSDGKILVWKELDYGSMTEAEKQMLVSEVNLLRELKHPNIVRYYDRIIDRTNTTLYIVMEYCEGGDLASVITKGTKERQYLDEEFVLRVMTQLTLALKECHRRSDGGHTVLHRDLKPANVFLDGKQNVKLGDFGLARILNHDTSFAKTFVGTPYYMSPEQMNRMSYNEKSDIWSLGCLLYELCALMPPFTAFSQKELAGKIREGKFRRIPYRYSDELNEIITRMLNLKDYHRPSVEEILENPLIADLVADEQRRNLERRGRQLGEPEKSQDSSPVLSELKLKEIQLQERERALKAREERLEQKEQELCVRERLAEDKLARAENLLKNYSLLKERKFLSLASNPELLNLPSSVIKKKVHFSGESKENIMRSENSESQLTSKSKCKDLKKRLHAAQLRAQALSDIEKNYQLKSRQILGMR
# [15] = biological target: T6, Serine/threonine-protein kinase Nek2 (Homo sapiens); conditions: at 1 µM
# [16] = biological target: Serine/threonine-protein kinase Nek6 (Homo sapiens) (UniProt Q9HC98); conditions: at 0.1 µM
# Serine/threonine-protein kinase Nek6 (Homo sapiens), sequence (Q9HC98 whole entry): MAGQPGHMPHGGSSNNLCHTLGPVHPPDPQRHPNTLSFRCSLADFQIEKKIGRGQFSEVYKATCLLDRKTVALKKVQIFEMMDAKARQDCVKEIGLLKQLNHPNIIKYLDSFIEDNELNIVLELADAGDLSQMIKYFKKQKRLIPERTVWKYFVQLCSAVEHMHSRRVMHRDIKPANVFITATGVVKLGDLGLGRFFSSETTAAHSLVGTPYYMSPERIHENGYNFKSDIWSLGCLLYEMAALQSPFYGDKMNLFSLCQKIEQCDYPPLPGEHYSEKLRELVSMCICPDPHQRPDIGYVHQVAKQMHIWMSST
# [17] = biological target: Serine/threonine-protein kinase Nek6 (Homo sapiens) (UniProt Q9HC98); conditions: at 1 µM
# [18] = biological target: Serine/threonine-protein kinase Nek7 (Homo sapiens) (UniProt Q8TDX7); conditions: at 0.1 µM
# Serine/threonine-protein kinase Nek7 (Homo sapiens), sequence (Q8TDX7 whole entry, looked up): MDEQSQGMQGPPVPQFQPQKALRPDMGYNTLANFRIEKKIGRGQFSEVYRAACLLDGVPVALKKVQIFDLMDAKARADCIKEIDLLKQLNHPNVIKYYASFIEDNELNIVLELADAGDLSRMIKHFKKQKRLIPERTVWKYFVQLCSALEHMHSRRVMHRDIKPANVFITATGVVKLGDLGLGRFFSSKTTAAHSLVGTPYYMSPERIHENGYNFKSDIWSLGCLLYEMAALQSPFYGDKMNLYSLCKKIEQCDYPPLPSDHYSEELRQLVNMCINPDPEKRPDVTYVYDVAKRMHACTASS
# [19] = biological target: Serine/threonine-protein kinase Nek7 (Homo sapiens) (UniProt Q8TDX7); conditions: at 1 µM
# [20] = biological target: T7, Serine/threonine-protein kinase Nek9 (Homo sapiens) (UniProt Q8TD19); conditions: at 0.1 µM;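 also: reported value is the mean percent inhibition of NEK9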
# T7 sequence (whole entry): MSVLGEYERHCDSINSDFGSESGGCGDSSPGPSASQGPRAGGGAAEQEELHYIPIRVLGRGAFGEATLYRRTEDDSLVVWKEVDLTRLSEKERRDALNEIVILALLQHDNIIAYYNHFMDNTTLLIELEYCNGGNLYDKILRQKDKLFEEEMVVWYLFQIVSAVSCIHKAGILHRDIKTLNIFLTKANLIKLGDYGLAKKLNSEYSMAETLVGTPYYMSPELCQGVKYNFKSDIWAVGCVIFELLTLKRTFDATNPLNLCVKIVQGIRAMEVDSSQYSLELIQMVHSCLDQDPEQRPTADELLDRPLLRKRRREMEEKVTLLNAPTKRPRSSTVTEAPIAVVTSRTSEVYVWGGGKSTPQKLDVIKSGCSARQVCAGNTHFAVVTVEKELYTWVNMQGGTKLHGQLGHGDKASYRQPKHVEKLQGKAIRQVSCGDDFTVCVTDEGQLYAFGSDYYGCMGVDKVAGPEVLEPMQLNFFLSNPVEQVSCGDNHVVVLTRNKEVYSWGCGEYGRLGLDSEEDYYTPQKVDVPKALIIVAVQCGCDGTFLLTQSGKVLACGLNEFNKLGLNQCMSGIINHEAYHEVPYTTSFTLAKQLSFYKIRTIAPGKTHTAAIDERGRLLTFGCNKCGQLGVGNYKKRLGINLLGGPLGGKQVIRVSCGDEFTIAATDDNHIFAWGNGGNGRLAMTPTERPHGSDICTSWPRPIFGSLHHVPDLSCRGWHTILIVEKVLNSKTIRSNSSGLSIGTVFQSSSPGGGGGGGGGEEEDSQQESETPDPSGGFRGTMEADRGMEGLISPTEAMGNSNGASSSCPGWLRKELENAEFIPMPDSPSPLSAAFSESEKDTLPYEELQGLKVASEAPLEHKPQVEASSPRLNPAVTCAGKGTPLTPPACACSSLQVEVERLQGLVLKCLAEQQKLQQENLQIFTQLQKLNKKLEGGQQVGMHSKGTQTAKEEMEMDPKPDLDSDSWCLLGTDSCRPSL
# Sphingosine kinase 1 (Homo sapiens), sequence (Q9NYA1 whole entry): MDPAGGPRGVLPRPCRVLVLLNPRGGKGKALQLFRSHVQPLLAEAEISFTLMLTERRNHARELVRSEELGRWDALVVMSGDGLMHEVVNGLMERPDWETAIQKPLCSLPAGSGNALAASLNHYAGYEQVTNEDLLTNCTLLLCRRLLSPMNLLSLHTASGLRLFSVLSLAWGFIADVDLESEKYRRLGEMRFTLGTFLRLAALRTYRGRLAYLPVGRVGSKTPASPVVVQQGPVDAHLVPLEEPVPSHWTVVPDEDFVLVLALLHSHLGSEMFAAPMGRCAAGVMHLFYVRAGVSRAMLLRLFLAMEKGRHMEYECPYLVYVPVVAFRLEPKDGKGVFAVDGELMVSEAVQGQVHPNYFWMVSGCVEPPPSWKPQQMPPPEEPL
SMILES,inhibition [1],inhibition [2],inhibition [3],inhibition [4],inhibition [5],inhibition [6],inhibition [7],inhibition [8],inhibition [9],inhibition [10],inhibition [11],inhibition [12],inhibition [13],inhibition [14],inhibition [15],inhibition [16],inhibition [17],inhibition [18],inhibition [19],inhibition [20]
CCn1c(-c2nonc2N)nc2cnc(Oc3cccc(NC(=O)c4ccc(OCCN5CCOCC5)cc4)c3)cc21,-0.28%,0.73%,-0.35%,2.94%,5.71%,11%,10.1%,5.72%,2.67%,7.92%,27.5%,1.53%,3.94%,3.27%,2.29%,2.55%,4.96%,6.06%,3.89%,7.58%
CCn1c(-c2nonc2N)nc2c(C#CC(C)(C)O)nc(OC[C@@H](N)c3ccccc3)cc21,2.57%,-1.25%,-2.35%,0.95%,1.36%,4.77%,2.26%,-2.58%,-1.93%,0.47%,34.9%,0.04%,3.08%,-1.09%,1.53%,-0.14%,3.35%,0.12%,-0.33%,-3.59%
